Assay outcomes as filed in PubChem.
aSyn UTR act = Activators working through SNCA 5'UTR binding (MLPCN). alpha-synuclein 5'UTR reporter, activators screen. actives 7.1% (n = 300,000). activity score, % (tested at 7.5 µM), hits read low; in the data active means activity score below about -60%
Hits are given with their value; i = inactive. Not all results are given here.

SMILES | aSyn UTR act
CCOc1cc(/C=N\NC(N)=O)cc(Br)c1OC(C)C | i
COc1ccc(C=Nc2cccnc2N)cc1 | -67.2
CC(C)CC(NC(=O)CNC(=O)C1O[C@@H]2OC(C)(C)O[C@@H]2[C@H]2OC(C)(C)O[C@@H]12)C(=O)O (stereo not given in full) | -84
CC(=O)Nc1cccc(Oc2ccc(-c3noc(C)n3)cc2)c1 | -193.6
COc1cc(OC)cc(-c2nc3cc(C)ccc3o2)c1 | -215.8
CCOc1ccc(C(=O)O/N=C(\N)c2ccccn2)cc1 | i
Cn1c(C(=O)N/N=C/c2ccccc2)cc2ccccc21 | -108.2
O=C(Nc1ccc2nc(C3CC3)n(Cc3ccccc3)c(=O)c2c1)C1CC1 | -251.3
COc1cc(C)ccc1OCc1cc(C(=O)NCCN2CCOCC2)no1 | -124
CC(C)n1c(SCC(=O)N2c3ccccc3Sc3ccccc32)nc2c1c(=O)n(C)c(=O)n2C | i
CCOc1ccc(/C=C/C(=O)Nc2ccccc2C(F)(F)F)cc1 | -76
Cc1ccc2nc(-c3sc4nc(C)cc(C)c4c3N)[nH]c2c1 | -63
CCOc1ccc(NC(=O)Nc2cccnc2)cc1 | -141.4
O=C(Nc1nc2ccccc2s1)Nc1ccc(F)cc1F | -119
Cc1cc(C)nc(Nc2n[nH]c(-c3ccccc3Br)n2)n1 | -115
CCOC(=O)Nc1ccc(Oc2ccccc2)cc1 | -96
CNC(=S)N/N=C/c1ccc(C(C)C)cc1 | -161
COc1ccc(Nc2nc(-c3cc4cccc(OC)c4oc3=O)cs2)cc1 | -83
CCOC(=O)c1c(C)[nH]c(C(=O)N/N=C/c2cccc(OC)c2)c1C | -104
Oc1c(N=NC(=S)Nc2ccccc2F)c2ccccc2n1Cc1ccc(Cl)cc1 | i
O=C(Cc1cccs1)Nc1ccc(N2CCOCC2)cc1 | -96.7
O=C(NC(c1ccc(Cl)cc1)c1cc(Cl)c2cccnc2c1O)c1cccnc1 (stereo not given) | i
Cc1ccc(C2NC(=O)c3ccccc3N2)s1 (stereo not given) | -168.1
Cc1ccccc1C(=O)NCC(=O)c1ccccc1 | -135
Cc1cccnc1NC(=O)Nc1ccc(Cl)cc1 | -84
SMILES | aSyn UTR act
O=C(Nc1cccc2ccccc12)c1ccccc1 | -142
CC(C)(C)NC(=O)N1CCN(c2nc(-c3ccccc3)ns2)CC1 | -119
Nc1nc2ccccc2n1/N=C/c1ccc2c(c1)OCO2 | -192
Cc1csc(SCC(=O)Nc2ccc3c(c2)OCCO3)n1 | -67
Cc1ccc(OCC(=O)Nc2ccc(F)cc2)cc1 | -96
Cc1cc2nc(-c3ccc(SCc4ccc(C#N)cc4)nc3)[nH]c2cc1C | -104.6
CCn1c(O)c(C=Nc2ccccc2)sc1=O | -101
COc1cc(NC(=O)/C=C/c2ccccc2[N+](=O)[O-])cc(OC)c1 | -114
O=C(NC1=NCCS1)c1ccc(Br)s1 | -171
O=S(=O)(Nc1ccc(-c2nc3cccnc3s2)cc1)c1ccc(Cl)s1 | -121
Brc1ccc(N=NNc2ccccc2)cc1 | -188
Cc1ccc(OCC(=O)Nc2ccccc2[N+](=O)[O-])c(Br)c1 | -207
Cc1ccc(CNC(=O)Nc2ccccc2)c(C)c1 | -153.4
Cc1ccc2nc(-c3cccc(S(=O)(=O)N(C)C)c3)cn2c1 | -171.4
COc1ccccc1N1CCN(C(=O)c2ccc(Cl)c(S(=O)(=O)NCc3ccco3)c2)CC1 | -124
C/C(=N/NC(=O)c1ccc(Br)o1)c1cccs1 | -72.9
C/C(=N\NC(=O)c1sccc1-n1cccc1)c1cccs1 | -80.3
Cc1ccc2nc(CSc3nc(C)ccc3C#N)[nH]c2c1 | i
CC(/C=N/NC(=O)c1ccncc1)=C\c1ccc(C(C)C)cc1 | -146
CNC1=C(N(C(C)=O)c2ccc(Br)cc2)C(=O)c2ccccc2C1=O | i
O=C(Nc1cccc(F)c1)N1CC=C(c2ccc(Cl)cc2)CC1 | -109.8
COc1c(C(=O)NNC(=O)c2ccccc2)csc1Br | -82.4
COc1ccc(OC)c(NC(=O)c2cc(-c3cc(C)c(C)cc3O)n[nH]2)c1 | -95.2
Nc1c(S(=O)(=O)c2cccc(Cl)c2)c2nc3ccccc3nc2n1/N=C/c1ccc(O)c(O)c1 | i
O=C(Nc1ccn(-c2ccccc2)n1)c1ccc(Cl)cc1 | -135.8
SMILES | aSyn UTR act
O=C(N/N=C/c1c[nH]c2ccccc12)c1cc(-c2ccc(-c3ccccc3)cc2)n[nH]1 | -146
O=c1[nH]nc(SCc2nc3ccccc3s2)n1C1CC1 | -144
O=C(O)c1ccc(-c2nc(-c3ccc(Cl)cc3Cl)cs2)cc1 | -179
N#C/C(=C(/O)COc1ccccc1)c1nc2ccccc2s1 | -63
Cc1cccc(N=c2oc3cc(O)ccc3cc2C(N)=O)c1 | -77
Cc1ccc(C(=O)NC2=NCCS2)cc1Cl | -110
COc1ccccc1NC(=O)CSc1nnc(-c2ccccn2)o1 | -66
O=[N+]([O-])c1ccc(/C=N/Nc2ccccn2)cc1 | -188
Cc1[nH]c2ccccc2c1/C=N/Nc1ccccn1 | -100
S=c1nc(COc2ccccc2)[nH]c2ccccc12 | -112
Cc1ccc2nc(-c3ccncc3)[nH]c2c1 | -120.4
C[C@H](NC(=O)[C@@H]1Cc2ccccc2CN1)C(=O)Nc1ccc2c(c1)OCCO2 | -65
Cc1nc2ccc(NC(=O)c3ccc4ccccc4n3)cc2s1 | -71
O=C(NC12CC3CC(CC(C3)C1)C2)c1ccc(-c2ccc(Br)cc2)o1 | -246
COc1cccc(NC(=S)/C(=C(\[O-])c2ccc(OC(F)F)cc2)[n+]2ccccc2)c1 | -66.5
Cc1cccc(N=Nc2c(C)nn(-c3ccccc3)c2N)c1C | -124
CCOC(=O)c1sc(Nc2nc3c(OC)cccc3s2)nc1C | -164.3
Cc1ccc(OCc2ccc(C(=O)O)o2)cc1C | -188.3
Cc1ccc2[nH]c(C(=O)Nc3ccc(F)cc3)cc2c1 | -142
COc1cc2cccc(OC)c(=O)c2c(O)c1OC | -70.3
CCOC(=O)c1ccc(NCc2ccc(N(C)C)cc2)cc1 | -87
Cc1cccc(N/N=C/c2ccccc2O)c1 | -182
O=C(/C=C/c1ccccc1)Nc1cccnc1Cl | -84.1
CC(C)CN1CCN(Cc2cnc(-c3ccc(Cl)cc3)nc2)CC1CCO (stereo not given) | -78
CCOC(=O)c1sc(/N=C/c2c(O)ccc3ccccc23)cc1C | -72.6
SMILES | aSyn UTR act
CCCCCCOc1ccc(/C(N)=N/O)cc1 | -173
CCn1nc(C)c(C(=O)Nc2cc(Oc3cc(C)cc(C)c3)cc([N+](=O)[O-])c2)c1C | i
Cc1cc(N2CCOCC2)nc2ccc(Cl)cc12 | -111
O=c1c(-c2ccc(Cl)cc2)cnc2n1CCS2 | -83
COc1ccc2cc(CCNC(=O)c3ccco3)c(=O)[nH]c2c1 | -117
CCn1cc(Br)c(C(=O)Nc2cccc(Cl)c2)n1 | -93.4
COc1ccc2c(c1)oc(=O)c1cc(OC)ccc12 | -181.9
c1ccc(CSc2nnnn2-c2ccc3c(c2)OCCO3)nc1 | -71
COc1cc(-c2nc3ccc(N4CCN(C)CC4)cc3[nH]2)cc(OC)c1OC | -101.8
O=C(N/N=C/c1c[nH]c2ccc(Br)cc12)c1ccccn1 | -63
O=[N+]([O-])c1ccc(CSc2nc3ccccc3o2)cc1 | -133
